Several values for one entry are separate records, joined by “and”; a condition that tells them apart may be missing. Equal values may be shown once. Records with an inconclusive call do not appear. Activity calls are given as the source filed them. The call rests on the fitted dose curve; in most records, active means well fitted curve in the direction sought with a large enough effect; inconclusive means small, poorly fitted or top-dose-only effect, or another doubt; inactive means no such curve, though single readings can be large; an effect the other way counts as inactive or inconclusive.
How the values were obtained:
MKL-1 = assay: qHTS assay to identify novel small-molecules to repurpose for Merkel cell carcinoma treatment (AID 1296009); settings: MCC and control cell lines, CellTiter-Glo viability, 72 h; series mostly up to 46 µM; further: nearly all actives have a fitted effect of over 60% in size
Outline: (§1)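 Cell viability, measured as CellTiter-Glo luminescence, was normalized between DMSO and no-cell wells. The cells had been exposed to 8- or 11-point compound dilutions for 72 hr at 37 degree celsius.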

MKL-2 = assay: as above; settings: MCC and control cell lines, CellTiter-Glo viability, 72 h; series mostly up to 46 µM
Outline: as §1

WaGa = assay: as above; settings: MCC and control cell lines, CellTiter-Glo viability, 72 h; series mostly up to 46 µM
Outline: as §1

C33A = assay: Primary qHTS to identify gynecologic anti-cancer compounds using libraries of approved drugs and bioactive compounds (AID 1345084); settings: Gynecologic cancer cell panel viability, ATPlite luminescence, 48 h; series mostly up to 57.5 µM; further: nearly all actives have a fitted effect of over 55% in size
Outline: (§2)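 Five-point cytotoxicity, 48 h drug exposure at 37 C, 5% CO2, on cells seeded 16 h beforehand. ATP content read by ATPlite luminescence.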

CAOV3 = assay: as above; settings: Gynecologic cancer cell panel viability, ATPlite luminescence, 48 h; series mostly up to 57.5 µM
Outline: as §2

CASKI = assay: as above; settings: Gynecologic cancer cell panel viability, ATPlite luminescence, 48 h; series mostly up to 57.5 µM
Outline: as §2

Es-2 = assay: as above; settings: Gynecologic cancer cell panel viability, ATPlite luminescence, 48 h; series mostly up to 57.5 µM
Outline: as §2

HeLa = assay: as above; settings: Gynecologic cancer cell panel viability, ATPlite luminescence, 48 h; series mostly up to 57.5 µM
Outline: as §2

Hek293T = assay: as above; settings: Gynecologic cancer cell panel viability, ATPlite luminescence, 48 h, control line for the selectivity index; series mostly up to 57.5 µM
Outline: as §2

JEG-3 = assay: as above; settings: Gynecologic cancer cell panel viability, ATPlite luminescence, 48 h; series mostly up to 57.5 µM
Outline: as §2

OV90 = assay: as above; settings: Gynecologic cancer cell panel viability, ATPlite luminescence, 48 h; series mostly up to 57.5 µM
Outline: as §2

Tov-21-G = assay: as above; settings: Gynecologic cancer cell panel viability, ATPlite luminescence, 48 h; series mostly up to 57.5 µM
Outline: as §2

Tov112D = assay: as above; settings: Gynecologic cancer cell panel viability, ATPlite luminescence, 48 h; series mostly up to 57.5 µM
Outline: as §2

[1] = Drug repurposing screens with cells derived from glioblastoma tumor samples (AID 1345199); settings: GBM patient neurospheres viability, ATP luminescence, 48 h; further: nearly all actives have a fitted effect of over 40% in size
Outline: (§3)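 Primary testing used CD133+ neurospheres from four GBM patients, seven concentrations, 48 h exposure and ATP-based viability; confirmation added three slower-growing patient lines.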

PA-1 = assay: Primary qHTS to identify gynecologic anti-cancer compounds using libraries of approved drugs and bioactive compounds (AID 1345084); settings: Gynecologic cancer cell panel viability, ATPlite luminescence, 48 h; series mostly up to 57.5 µM; further: nearly all actives have a fitted effect of over 55% in size
Outline: as §2

SKOV3 = assay: as above; settings: Gynecologic cancer cell panel viability, ATPlite luminescence, 48 h; series mostly up to 57.5 µM
Outline: as §2

astro = assay: Drug repurposing screens with cells derived from glioblastoma tumor samples (AID 1345199); settings: viability, ATP luminescence, 48 h; series mostly up to 45.9 µM; further: nearly all actives have a fitted effect of over 40% in size
Outline: as §3

UISO = assay: qHTS assay to identify novel small-molecules to repurpose for Merkel cell carcinoma treatment (AID 1296009); settings: MCC and control cell lines, CellTiter-Glo viability, 72 h; series mostly up to 46 µM; further: nearly all actives have a fitted effect of over 60% in size
Outline: as §1

[2] = at 46.1 µM (top of the series), tumour line C
On the % scale 0 is the no-effect control and ±100 the full control effect; potency means the concentration at half of the fitted maximal effect.

CC(CCc1ccc(O)cc1)NCCc1ccc(O)c(O)c1 (centres undefined)
active: Potency (MKL-1) 7.5 µM | Potency (MKL-2) 23.5 µM and 11.9 µM | Potency ([1]; tumour line A) 28.2 µM | Potency ([1]; tumour line B) 31.6 µM
inactive: Potency (WaGa) | Potency (C33A) | Potency (CAOV3) | Potency (CASKI) | Potency (Es-2) | Potency (HeLa) | Potency (Hek293T) | Potency (JEG-3) | Potency (OV90) | Potency (Tov-21-G) | Potency (Tov112D) | activity, negative = cell killing [1, 2] 5.45%

CC(COc1ccccc1)N(CCCl)Cc1ccccc1 (centres undefined)
active: Potency ([1]; tumour line A) 20 µM
inactive: Potency (C33A) | Potency (CAOV3) | Potency (CASKI) | Potency (Es-2) | Potency (HeLa) | Potency (Hek293T) | Potency (JEG-3) | Potency (OV90) | Potency (PA-1) | Potency (SKOV3) | Potency (Tov-21-G) | Potency (Tov112D) | activity, negative = cell killing ([1]; at 45.9 µM (top of the series), tumour line B) -26.4% | activity, negative = cell killing [1, 2] -13% | Potency (astro)

CC[C@@]1(O)C(=O)OCc2c1cc1n(c2=O)Cc2cc3c(CN(C)C)c(O)ccc3nc2-1
active: Potency (MKL-1) 21.1 nM and 93.5 nM | Potency (MKL-2) 4.2 nM and 13.2 nM | Potency (UISO) 237 nM and 46.9 nM | Potency (WaGa) 3.8 nM and 26.4 nM | Potency (C33A) 2.51 µM and 7.08 µM | Potency (CASKI) 1.26 µM and 4.47 µM | Potency (Es-2) 2 µM | Potency (Hek293T) 8.91 µM | Potency (PA-1) 447 nM and 1.58 µM | Potency (SKOV3) 14.1 µM | Potency (Tov-21-G) 31.6 µM | Potency (Tov112D) 316 nM and 1.41 µM | Potency ([1]; tumour line A) 0.891 µM | Potency ([1]; tumour line D) 3.55 µM | Potency (astro) 17.8 µM
inactive: Potency (HeLa) | activity, negative = cell killing [1, 2] -20.9%
